GC-A act – GC-A (human) enzyme activation. activation, % at 10 µM. AID 1671463. P16066. actives 0.14% (n = 370,000). HEK293 GC-A cells, cGMP TR-FRET, EC30 ANP; 0% at EC30 ANP, 100% saturating ANP; in the data active = activation above about 40%
ALR H2O2 inh – inhibitors of human sulfhydryl oxidase ALR; P55789; inhibition, % (test concentration not listed); purified ALR, DTT oxidation, H2O2 HRP-luminol luminescence; actives 3.8% (n = 290,000);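 active = mean replicate inhibition above about 79%, with every replicate also reaching it, limit read from the data; inconclusive = only one of the two criteria met; inactive = mean below limit and not every replicate reaching it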
HDAC3 inh – human HDAC3 inhibition | AID 2718 | inhibition, % at 8.3 µM | actives 0.15% (n = 320,000) | recombinant HDAC3, fluorogenic peptide/trypsin coupled, fluorescence | O15379; in the data active = inhibition above about 26%, passing the limit was not always enough; inconclusive = no clear call, values can overlap the other calls
GC-B act – GC-B (human) receptor activation | activation, % at 10 µM | HEK293-GC-B cells, CNP EC30, cGMP TR-FRET; 0% at EC30 CNP, 100% saturating CNP | P20594 | actives 0.11% (n = 370,000);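 active = activation at 10 µM reaching about 35% in either raw or pattern-adjusted values, limit read from the data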
Each line names hits and unclear results; the compound was inactive in the other large screens. The full list was thinned out, with hits kept by preference.

COc1ccc2nc3cc(Cl)ccc3c(Nc3cc(CN4CCCC4)c(O)c(CN4CCCC4)c3)c2n1	ALR H2O2 inh 99
Cc1ccc(C(=O)N2CCN(c3nc4ccccc4n3C)CC2)cc1	none (no result: HDAC3 inh)
Nc1cc(=O)nc(SCC(=O)Nc2ccccc2)n1-c1ccccc1	none
Brc1ccc(-c2csc3ncnc(-n4nnc5ccccc54)c23)cc1	none
c1ccc(C2=NC(c3ccccc3)N=C(c3ccccc3)N2)cc1	none
COc1cc2ccc(=O)oc2cc1O	ALR H2O2 inh 97.9
Cn1c(SCC(=O)c2ccc(-c3ccccc3)cc2)nnc1-c1ccco1	ALR H2O2 inh 88
CCOc1cc(/C=C2\C(=O)ON=C2C)ccc1OCc1ccccc1	GC-B act 45.9
CC(C)(C)NC(=O)NC(=O)CSc1n[nH]c(-c2ccccc2Br)n1	ALR H2O2 inh 96.3
OCc1ccccc1SSc1ccccc1CO	ALR H2O2 inh 98
CCNC(=O)C1(C)CCCN(C(=O)c2ccccc2Br)C1 (stereo not given)	none (no result: ALR H2O2 inh, HDAC3 inh)
O=C1C[C@@H](c2ccccc2)Oc2cc(O)cc(O)c21	none
Cc1ccc(CNC(=O)CCNC(=O)N2CCn3c2nc2ccccc23)cc1	ALR H2O2 inh 93.9
Cc1ccc(C(=O)NNc2c3ccccc3nc3ccccc23)cc1	none
CC1(C)Oc2ccc(C(=O)NC3CCCC3)cc2NC1=O	none (no result: ALR H2O2 inh, HDAC3 inh)
Nc1nc(SCC(=O)N2CCN(c3ccccc3)CC2)n[nH]1	none
COc1ccc(-n2c(SCC(=O)NCC3CCCO3)nc3c(c2=O)SC(C)C3)cc1 (stereo not given)	none
O=C(COc1ccccc1)N1CCN=C1SCc1cccnc1	ALR H2O2 inh 100
CCN=c1scc(C)n1/N=C/c1ccc(O)c(O)c1O	ALR H2O2 inh 99
Clc1ccc(-c2nc3ncccn3c2Nc2ccc3c(c2)OCO3)cc1	none
COc1ccc(NCC(=O)NN=C2CCS(=O)(=O)c3ccc(F)cc32)cc1	none
O=C(NC(c1ccccc1)c1ccsc1)C1CCN(CCOc2ccc(Cl)cc2Cl)CC1 (stereo not given)	none (no result: ALR H2O2 inh, HDAC3 inh)
CC1C/C(=N/Nc2nc3ccccc3[nH]2)CC(C)(C)C1 (stereo not given)	ALR H2O2 inh 99
COC(=O)c1nccnc1C(=O)Nc1ccccc1N1CCOCC1	none
Cc1ccc(NC(=O)CSc2ncn(-c3ccccc3)n2)cc1C	none
CCOC(=O)C1CCCN(Cc2c(F)cccc2Cl)C1 (stereo not given)	ALR H2O2 inh 99
CCn1c(SCc2ccc(C(=O)Nc3nccs3)cc2)nnc1-c1ccc(NC(C)=O)cc1	ALR H2O2 inh 98.8
COc1ccc(S(=O)(=O)Nc2cccc(N(C)S(C)(=O)=O)c2)cc1Br	GC-B act 37.4
CN(C)CCCOC(=O)COc1ccc(Br)cc1	none (no result: ALR H2O2 inh)
O=C(N/N=C/c1ccc(O)cc1)c1cc(C23CC4CC(CC(C4)C2)C3)[nH]n1	ALR H2O2 inh 90.8
CCCC(C(=O)Nc1ccc(S(=O)(=O)Nc2nccs2)cc1)c1ccccc1 (stereo not given)	none (no result: ALR H2O2 inh, HDAC3 inh)
CC(=O)Nc1ccc(S(=O)(=O)Nc2nc(C)nc3sc4c(c23)CCC4)cc1	none (no result: ALR H2O2 inh, HDAC3 inh)
COc1ccccc1NS(=O)(=O)c1ccc(C(=O)NCC(c2cccs2)N2CCOCC2)cc1 (stereo not given)	none
Cc1cccc(-n2c(N)cc(=O)nc2SCC(=O)Nc2ccccc2)c1	ALR H2O2 inh 98.0
C(=N\Nc1ccccn1)/c1c[nH]c2ccccc12	ALR H2O2 inh 99
CCN(CC)C(=O)CC[C@H]1CC[C@]2(CCCN(C(=O)c3cccnc3)C2)O1	none (no result: ALR H2O2 inh, HDAC3 inh)
CCC(C)c1ccc(O)c(NC(=S)NC(=O)c2cccnc2)c1 (stereo not given)	ALR H2O2 inh 98
CCN1C(=O)/C(=C\N(C)C)NC1=S	ALR H2O2 inh 97.5
Cc1cc(NS(=O)(=O)c2ccc(Nc3nc(-c4sc(N)nc4C)cs3)cc2)no1	ALR H2O2 inh 99 (no result: GC-A act, GC-B act)
Cc1ccc(NC(=O)CSCC(=O)Nc2ccccc2N2CCCC2)cc1	ALR H2O2 inh 99
CCn1c(SCC(=O)c2ccccc2)nnc1-c1ccoc1C	ALR H2O2 inh 84.1
Cc1cc(=O)[nH]c2sc(C(=O)N3c4ccccc4CC3C)c(N)c12 (stereo not given)	ALR H2O2 inh 97.9
S=c1nc(-c2ccccc2)n(Cc2cccnc2)c2c1CCCC2	ALR H2O2 inh 94.2 (no result: GC-A act, GC-B act)
